Results: PubChem BioAssay

tested on: XIP peptide (Xip251-270); experiment: small-molecule binders of XIP peptide, primary screen, biochemical, small-molecule microarray, fluorescence 635/667 nm, 0.5 µg/mL protein (AID 1183); conditions: small-molecule microarray binding, fluorescence 635 nm; higher = more signal

Row | Compound | composite z-score
1 | CCCCC(O)C1C=CC2C(=O)N(C)C(=O)C2N1Nc1ccccc1 (stereo not given) | 0.0092
2 | O=C1C2C=CC(C(O)c3cccs3)N(Nc3ccccc3)C2C(=O)N1c1ccccc1 (stereo not given) | 0.171
3 | COC(=O)[C@@]1(Cc2ccccc2)[C@@H]2[C@@H](CC(=O)[C@H]2CC(=O)C(=O)N(C)C)CN1C(=O)c1ccccc1 | -0.0913
4 | CC=CC(O)C1C=CC2C(=O)N(C)C(=O)C2N1NC(=O)OC(C)(C)C (stereo not given) | 0.335
5 | CN(C)C(=O)[C@]1(Cc2ccccc2)N=C(c2ccc(OCCCO)cc2)O[C@@H]1c1ccccc1 | 0.851
6 | C=CCC(OC(C)=O)[C@@H]1[C@@H](N(Cc2cccc3ccccc23)C(=O)c2ccc(-c3ccccc3)cc2)c2cc(OCCCO)ccc2N1C(=O)c1ccc2ccccc2n1 (stereo not given in full) | 0.0494
7 | C=CCC(OC(C)=O)[C@@H]1[C@@H](N(Cc2ccc(-c3ccccc3)cc2)C(=O)c2ccc(-c3ccccc3)cc2)c2cc(OCCCO)ccc2N1C(=O)c1ccc2ccccc2n1 (stereo not given in full) | 0.119
8 | NC(=O)NCC#Cc1ccc2c(c1)[C@]1(C(=O)N2)[C@H](C(=O)N2CCCCCCC2)[C@H]2C(=O)O[C@H](c3ccccc3)[C@H](c3ccccc3)N2[C@@H]1c1ccc(O)cc1 | 0.833
9 | C=CCC(OC(C)=O)[C@@H]1[C@@H](N(Cc2ccc(-c3cccc(C(F)(F)F)c3)o2)C(=O)Cc2ccc(F)cc2)c2cc(OCCCO)ccc2N1C(=O)c1ccc2ccccc2c1 (stereo not given in full) | -0.669
10 | O=C1C2C=CC(C(O)c3ccc([N+](=O)[O-])cc3)N(Nc3ccccc3)C2C(=O)N1c1ccccc1 (stereo not given) | 0.467
11 | O=C1c2ccccc2[C@@]2(Cc3ccccc3N(Cc3ccccc3)C2=O)[C@H](c2ccc(CO)cc2)N1Cc1ccccc1 | -0.283
12 | CCOC(=O)C[C@H]1[C@H](OC(=O)Cc2ccc3c(c2)OCO3)[C@@H](NC(=O)c2ccccc2)c2cc(OCCCO)ccc2N1C(=O)Cc1ccc(OC)cc1 | 0.288
13 | CCOC(=O)C[C@H]1[C@H](OC(=O)c2ccc(-c3ccccc3)cc2)[C@@H](NC(=O)CC(C)C)c2cc(OCCCO)ccc2N1C(=O)Cc1ccc(OC)cc1 | -0.0598
14 | CC(C)CNC(=O)[C@@H]1c2ccccc2C(=O)N(C2Cc3ccccc3C2)[C@H]1c1ccc(CO)cc1 | 0.509
15 | C=C(COC)C(=O)CC[C@@H](OC(C)=O)c1ccc(OCCO)cc1 | 0.779
16 | COCCOC(=O)N1C(=O)[C@@]2(c3cc(C#CC4(O)CCCCCC4)ccc31)[C@H](c1ccc(OCCO)cc1)N1[C@H](c3ccccc3)[C@H](c3ccccc3)OC(=O)[C@H]1[C@@H]2C(=O)N1CCCCCCC1 | 0.743
17 | [N-]=[N+]=NCc1ccccc1C[C@]1(C(=O)O)COC(c2ccc(OCCCO)cc2)=N1 | 0.264
18 | N[C@@H](Cc1ccccc1)Cn1cc(C2(O)CCCCC2)nn1 | 0.0069

Row | Compound | composite z-score
19 | Cc1ccc(F)cc1S(=O)(=O)N[C@@H]1CCN(Cc2ccc3[nH]ccc3c2)C1 | 0.261
20 | COCCOC(=O)N1C(=O)[C@@]2(c3cc(C#CC4=CCCCC4)ccc31)[C@H](c1ccccc1OCCO)N1[C@H](c3ccccc3)[C@H](c3ccccc3)OC(=O)[C@H]1[C@@H]2C(N)=O | 0.558
21 | CC1(C)OC[C@@]23C=C(Br)[C@@H](C[C@H]12)[C@@]1(CO1)C3=O | 0.0841
22 | CN1C(=O)C2C=CC(C(O)c3ccc(-c4ccccc4)s3)N(Nc3ccccc3)C2C1=O (stereo not given) | 0.753
23 | C=C(COC)/C(=C/C[C@H](OC(=O)c1ccncc1)c1ccc(OCCO)cc1)c1cc(C(=O)OC)ccc1OC | 0.667
24 | COCCn1c(C(=O)N2CCCC2)cc2c1C[C@H]1CN(C(=O)c3ccccc3)[C@@](Cc3ccccc3)(C(=O)OC)[C@@H]21 | 0.857
25 | CCC[C@@H]1C=C(C(=O)OCC)[C@H](c2ccccc2)N1S(=O)(=O)c1ccc(C)cc1 | 0.681
26 | COCC(=C=CC[C@@H](O)c1cccc(OCCO)c1)C[C@@H](O)COCc1ccccc1 | 0.0674
27 | CC(C)[C@@H](C(=O)O)n1cc(-c2ccccc2)nn1 | 0.237
28 | CN(C)CCCCNC(=O)[C@H]1C[C@H]2C(=O)NCC(=O)N2[C@H]1c1cccc(OCCO)c1 | 0.129
29 | [N-]=[N+]=NCc1ccccc1C[C@]1(C(=O)N2CCOCC2)N=C(c2ccc(OCCCO)cc2)O[C@H]1c1ccccc1CN=[N+]=[N-] | 0.733
30 | C=CCNC(=O)[C@@H]1[C@H]2C(=O)O[C@H](c3ccccc3)[C@H](c3ccccc3)N2[C@H](c2ccccc2OCCO)[C@@]12C(=O)N(C(=O)OCCOC)c1ccc(C#CCCO)cc12 | 0.683
31 | CC(C)=CCN(C(=O)C#Cc1ccccc1)[C@H](CO)c1ccccc1 | -0.0445
32 | Cc1ccccc1C(O)C1C=CC2C(=O)N(c3ccccc3)C(=O)C2N1Nc1ccccc1F (stereo not given) | 0.646
33 | C=CC[C@]1(C(=O)NCc2ccccc2)COC(c2ccc(OCCCO)cc2)=N1 | 0.779
34 | C=C(/C(=C/C[C@@H](OC(C)=O)c1ccccc1OCCO)c1cc(C(=O)OC)ccc1OC)C(C)C | 0.839
35 | CCCC=C(CCC)[C@@H](NS(=O)(=O)c1ccc(Cl)cc1)c1ccccc1 | 0.36
